# Results reported in PubChem BioAssay AID2061304 (National Center for Advancing Translational Sciences (NCATS), 2025).
# Records with an inconclusive call do not appear. Calls of active or inactive are those of the source. Calls come from the whole dose curve; as a rule, active = well fitted inhibition curve with a large enough effect; inconclusive = small, poorly fitted or top-dose-only effect; inactive = flat fitted curve, though single readings scatter. Square brackets hold non-standard residues; d marks the D form. Peptide text beside a SMILES is read from it. Dolaproine = CO[C@@H]([C@@H]1CCCN1)[C@@H](C)C(=O)O; Dil = CC[C@H](C)[C@H](NC)[C@@H](CC(=O)O)OC; NMeV = CN[C@H](C(=O)O)C(C)C
# Experiment: Identification of antibody-drug conjugate (ADC) payloads which are substrates of ATP-binding cassette drug efflux transporters: ABCB1-HeLa-KB-8-5-11 cell line
# Details: KB-8-5-11 (P-gp overexpressing HeLa) viability, CellTiter-Glo, 48 h; series mostly up to 31.4 µM; activity change, negative = less viable: at the top concentration
# Excerpt: Antibody-drug conjugates (ADCs) feature an antibody recognizing a specific protein joined to a potent toxic payload. Numerous antibody-drug conjugates have received FDA approval; however, clinical resistance arises. Resistance mechanisms include decreased expression or mutation of the antibody target, impaired payload release, or increased expression of ATP-binding cassette (ABC) efflux transporters associated with multidrug resistance. We therefore sought to characterize the interaction of ABC multidrug transporters with ADC payloads. We performed a high-throughput screen with 27 common ADC payloads using cells lines expressing ABC transporters P-glycoprotein (P-gp, encoded by ABCB1) or ABCG2 (encoded by ABCG2). Confirmatory assays were also performed using cells transfected to express P-gp, ABCG2, or MRP1 (encoded by ABCC1). Several commonly used ADC payloads were substrates of P-gp, including calicheamicin gamma1, monomethyl auristatin E, DM1, and DM4. All the pyrrolobenzodiazepines tested - SJG136, SGD-1882, SG2057, and SG3199 - were substrates of P-gp, ABCG2, and MRP1. […] These findings highlight the risk of transporter-mediated resistance with certain ADC payloads and underscore the importance of selecting payloads that evade ABC transporter recognition in future ADC development.
# HEK-293 cells were transfected with empty vector (pcDNA) or vector containing the human ABCB1 (MDR-19), ABCG2 (R-5), or ABCC1 gene (MRP1) and were maintained in EMEM with 2 mg/mL G418 added to maintain transporter expression. The HeLa derivative KB-3-1 and the P-gp overexpressing KB-8-5-11 subline were maintained in DMEM; KB-8-5-11 additionally received 100 ng/mL colchicine. H460 parental cells were obtained from the Division of Cancer Treatment and Diagnosis Tumor Repository, National Cancer Institute at Frederick, MD and were cultured in RPMI. The ABCG2 expressing subline H460 MX20 was generated by selecting H460 cells in 20 nM mitoxantrone. Media in all cases was supplemented with 10% FBS and 1% penicillin-streptomycin. We explored 27 common ADC payloads, in two orthogonal, paired cell line sets-a drug selected and transfected set for each transporter--to identify substrates of the ABC transporters P-gp and ABCG2. Compounds were sourced from Levena Biopharma (San Diego, CA), Selleck Chem (Houston, TX), ChemieTek (Indianapolis, IN), or Microsource Discovery Systems (Gaylordsville, CT). Screening was performed as previously described. Briefly, cells were plated at a density of 500 cells/well in 1536 well plates with compounds added using a 1536-head pin tool (Kalypsys, San Diego CA). Cells were incubated with cytotoxic drugs and processed with CellTiter Glo reagent (Promega, Madison, WI) to determine viability after 48 hours. P-gp substrates were identified by comparing compound activity between paired sets of low-expressing (sensitive) and over-expressing (resistant) cell lines.
SMILES,Potency,"activity change, negative = less viable"
COc1cccc2c1C(=O)c1c(O)c3c(c(O)c1C2=O)C[C@@](O)(C(=O)CO)C[C@@H]3O[C@H]1C[C@H](N)[C@H](O)[C@H](C)O1,16700 nM (active),
COC(=O)c1cc2c3c(cc(O)c2[nH]1)N(C(=O)c1cc2cc(OC)c(OC)c(OC)c2[nH]1)CC3CCl (stereo not drawn),0.6 nM (active),
CC[C@H](C)[C@@H]([C@@H](CC(=O)N1CCC[C@H]1[C@H](OC)[C@@H](C)C(=O)N[C@@H](Cc1ccccc1)C(=O)O)OC)N(C)C(=O)[C@@H](NC(=O)[C@@H](NC)C(C)C)C(C)C (H-[NMeV]V[Dil][Dolaproine]F-OH),265 nM (active),
CN(C)CCOc1ccc2[nH]c(C(=O)N3C[C@@H](CCl)c4c3cc(O)c3ccccc43)cc2c1,0.7 nM (active),
COc1cccc2c1C(=O)c1c(O)c3c(c(O)c1C2=O)C[C@@](O)(C(=O)CO)C[C@@H]3O[C@H]1C[C@H]2[C@H](O[C@@H]3[C@@H](OC)OCCN32)[C@H](C)O1,0.2 nM (active),
CCc1c2c(nc3ccc(O)cc13)-c1cc3c(c(=O)n1C2)COC(=O)[C@]3(O)CC,1330 nM (active),
COc1ccc(C2=CN3C(=O)c4cc(OC)c(OCCCOc5cc6c(cc5OC)C(=O)N5C=C(c7ccc(N)cc7)C[C@@H]5C=N6)cc4N=C[C@H]3C2)cc1,,0.446% (inactive)
CC(C)(C)OC(=O)Nc1ccc2[nH]c(C(=O)N3C[C@@H](CCl)c4c3cc(O)c3ccccc43)cc2c1,9.4 nM (active),
CC[C@H](C)[C@@H]([C@H](N)CC(=O)N1CCC[C@H]1[C@H](OC)[C@@H](C)C(=O)N[C@@H](Cc1ccccc1)c1nccs1)N(C)C(=O)[C@@H](NC(=O)[C@H](C(C)C)N(C)C)C(C)C,6.7 nM (active),
CC[C@H](C)[C@@H]([C@H](N)CC(=O)N1CCC[C@H]1[C@H](OC)[C@@H](C)C(=O)N[C@@H](Cc1ccccc1)c1nccs1)N(C)C(=O)[C@@H](NC(=O)[C@@H](NC)C(C)C)C(C)C,1.9 nM (active),
COc1cc2cc(c1Cl)N(C)C(=O)C[C@H](O)[C@]1(C)O[C@H]1[C@H](C)C1C[C@@](O)(NC(=O)O1)[C@H](OC)/C=C/C=C(\C)C2,13300 nM (active),
CCN[C@H]1CO[C@@H](O[C@H]2[C@H](O[C@H]3C#C/C=C\C#C[C@]4(O)CC(=O)C(NC(=O)OC)=C3/C4=C\CSSSC)O[C@H](C)[C@@H](NO[C@H]3C[C@H](O)[C@H](SC(=O)c4c(C)c(I)c(O[C@@H]5O[C@@H](C)[C@H](O)[C@@H](OC)[C@H]5O)c(OC)c4OC)[C@@H](C)O3)[C@@H]2O)C[C@@H]1OC,420 nM (active),
CC[C@]1(O)CC2CN(CCc3c([nH]c4ccccc34)[C@@](C(=O)OC)(c3cc4c(cc3OC)N(C)[C@H]3[C@@](O)(C(=O)OC)[C@H](OC(C)=O)[C@]5(CC)C=CCN6CC[C@]43[C@@H]65)C2)C1 (stereo partly drawn),298 nM (active),
